Experimental data published in PubChem BioAssay (NCATS).
Inconclusive results are not listed. Where a call stands in place of a potency, no number is given. The source made the active and inactive calls. Calls follow the shape of the dose curve; as a rule, active = well fitted cell-killing curve with a large enough effect; inconclusive = small, poorly fitted or top-dose-only effect, or effect the other way; inactive = no such curve, though single readings can be large or run the other way.

Tests used:
[1] = Quantitative High-Throughput drug screen in 47 multiple myeloma cell lines against the NCATS MIPE library collection: Delta47_JCRB cell viability assay (AID 1918925; also: nearly all actives have a fitted effect of over 45% in size)
In short: (§1)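 Luminescent ATP measurement with CellTiter-Glo gives viability, scaled between DMSO-only wells (100%) and media-only wells (0%). Cells, 500 per well, faced library compounds for 48 hours at 37C.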

[2] = Quantitative High-Throughput drug screen in 47 multiple myeloma cell lines against the NCATS MIPE library collection: EJM_DSMZ cell viability assay (AID 1918926; also: nearly all actives have a fitted effect of over 30% in size)
In short: as §1

[3] = Quantitative High-Throughput drug screen in 47 multiple myeloma cell lines against the NCATS MIPE library collection: AMO1_DSMZ cell viability assay (AID 1918927; also: nearly all actives have a fitted effect of over 30% in size)
In short: as §1

[4] = Quantitative High-Throughput drug screen in 47 multiple myeloma cell lines against the NCATS MIPE library collection: ARP1_JJKsccF8 cell viability assay (AID 1918928; also: nearly all actives have a fitted effect of over 40% in size)
In short: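 Myeloma cells at 500 per well in 1536-well format treated with MIPE 4.0 library by pin transfer for 48 h at 37C, 5% CO2. Viability from ATP luminescence (CellTiter-Glo), normalized to DMSO (100%) and media-only (0%) wells.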

[5] = Quantitative High-Throughput drug screen in 47 multiple myeloma cell lines against the NCATS MIPE library collection: FR4_PLB cell viability assay (AID 1918924; also: nearly all actives have a fitted effect of over 35% in size)
In short: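 Primary qHTS used for cherry-picking: cells at 500/well, library compounds for 48 h (37C, 5% CO2), luminescent ATP assay.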
Potency is read from the fitted curve at half-maximal effect.

In the case of `CC(C)(O)[C@H]1CC[C@@](C)([C@H]2[C@@H](O)C[C@@]3(C)[C@@H]4C[C@H](O[C@@H]5O[C@H](CO)[C@@H](O)[C@H](O)[C@@H]5O)[C@H]5C(C)(C)[C@@H](O[C@@H]6OC[C@@H](O)[C@H](O)[C@@H]6O)CC[C@@]56C[C@@]46CC[C@]23C)O1`, the Potency [1] is reported as “inactive”, the Potency [2] is reported as “inactive” and the Potency [3] is reported as “inactive”. For the same compound, the Potency [4] was “inactive”.
With `CC(C=CC(=O)NO)=C[C@@H](C)C(=O)c1ccc(N(C)C)cc1` the Potency [1] was 0.235 µM (active), the Potency [2] was 0.469 µM (active) and the Potency [3] was 0.235 µM (active). The Potency [4] was 0.209 µM (active).
For `N#CC(=C(O)c1ccc(Cl)cc1Cl)c1nc2cc(Cl)ccc2c(=O)[nH]1`, the Potency [1] was “inactive”, the Potency [2] was “inactive” and the Potency [3] was 1.05 µM (active). For the same compound, the Potency [4] was “inactive”.
In the case of `N#CC(=Cc1ccc(O)c(O)c1)C(=O)NCc1ccccc1`, the Potency [1] is reported as 1.66 µM (active), the Potency [2] is reported as 14.8 µM (active) and the Potency [3] is reported as “inactive”.
For `COC(=O)C=CC(=O)OC`, the Potency [3] was “inactive”.
For `Cc1cnn(C)c1C(=O)Nc1cc(Nc2ccc3c(C=Cc4ccccn4)n[nH]c3c2)ccc1F`, the Potency [3] was 9.35 µM (active).
In the case of `CN[C@H]1[C@@H](O)[C@@H]2O[C@@H]3O[C@H](C)CC(=O)[C@]3(O)O[C@@H]2[C@@H](NC)[C@H]1O`, the Potency [1] is reported as 1.18 µM (active), the Potency [2] is reported as 0.166 µM (active) and the Potency [3] is reported as 0.418 µM (active). For the same compound, the Potency [4] was 1.32 µM (active).
In the case of `C=C1C[C@@]2(O)O[C@@]3(C[C@H]2C(C)C)[C@H](C)CC[C@H]13`, the Potency [1] is reported as “inactive”, the Potency [2] is reported as “inactive” and the Potency [4] is reported as “inactive”.
In the case of `CN1CCCN(C(=O)c2cccc(-c3ccc(C=C4C(=O)Nc5ccc(Cl)cc54)o3)c2)CC1`, the Potency [5] is reported as 26.4 µM (active) and the Potency [4] is reported as 16.6 µM (active).
For `Cc1[nH]c(C=C2C(=O)Nc3ccccc32)c(C)c1CCC(=O)O`, the Potency [1] was 4.69 µM (active), the Potency [2] was 5.9 µM (active) and the Potency [3] was 1.48 µM (active).
With `CS[C@H]1SC[C@@H]2C(=O)N(C)[C@H](C(C)C)C(=O)OC[C@H](NC(=O)c3cnc4ccccc4n3)C(=O)N[C@H](C)C(=O)N(C)[C@@H]1C(=O)N(C)[C@H](C(C)C)C(=O)OC[C@H](NC(=O)c1cnc3ccccc3n1)C(=O)N[C@H](C)C(=O)N2C` the Potency [1] was 0.001 µM (active), the Potency [2] was 0.0059 µM (active) and the Potency [4] was 0.0033 µM (active).
With `Cc1cn([C@@H]2O[C@H](CO)[C@@H](O)[C@H]2F)c(=O)[nH]c1=O` the Potency [1] was “inactive”, the Potency [2] was “inactive” and the Potency [3] was “inactive”.
For `N#Cc1ccc(COC[C@H]2O[C@@H](n3c(NCc4ccc(Cl)c(Cl)c4)nc4c(N)ncnc43)[C@@H](O)[C@@H]2O)cc1`, the Potency [4] was 6.62 µM (active).
For `COc1ccc(S(=O)(=O)Nc2cc(-c3c(O)ccc4ccccc34)c(O)c3ccccc23)cc1`, the Potency [1] was 9.35 µM (active), the Potency [2] was 23.5 µM (active) and the Potency [3] was 14.8 µM (active). The Potency [4] was 11.8 µM (active).
For `COc1ccc(CCC(=O)c2c(O)cc(O[C@@H]3O[C@H](CO)[C@@H](O)[C@H](O)[C@@H]3O[C@@H]3O[C@@H](C)[C@H](O)[C@@H](O)[C@@H]3O)cc2O)cc1O`, the Potency [2] was “inactive” and the Potency [3] was “inactive”.
In the case of `C[C@@H](Oc1ccc2[nH]nc(C=Cc3cnn(CCO)c3)c2c1)c1c(Cl)cncc1Cl`, the Potency [2] is reported as 4.18 µM (active) and the Potency [4] is reported as 5.26 µM (active).
In the case of `CC1(C)[C@H](O[C@H]2O[C@H](C(=O)O)[C@@H](O)[C@H](O)[C@H]2O[C@@H]2O[C@H](C(=O)O)[C@@H](O)[C@H](O)[C@H]2O)CC[C@@]2(C)[C@H]1CC[C@]1(C)[C@H]2C(=O)C=C2[C@H]3C[C@@](C)(C(=O)O)CC[C@]3(C)CC[C@]21C`, the Potency [1] is reported as “inactive”, the Potency [3] is reported as “inactive” and the Potency [4] is reported as “inactive”.
For `CC[C@@]1([C@@H]2O[C@@H]([C@H]3O[C@@](O)(CO)[C@H](C)C[C@H]3C)C[C@H]2C)CC[C@H]([C@]2(C)CC[C@]3(C[C@H](O)[C@@H](C)[C@@H]([C@@H](C)[C@@H](OC)[C@H](C)C(=O)O)O3)O2)O1`, the Potency [1] was 0.457 µM (active), the Potency [2] was 2.04 µM (active) and the Potency [3] was 0.0575 µM (active).
With `CN[C@H](CC(C)C)C(=O)N[C@H]1C(=O)N[C@@H](CC(N)=O)C(=O)N[C@@H]2C(=O)N[C@H]3C(=O)N[C@H](C(=O)N[C@H](C(=O)O)c4cc(O)cc(O)c4-c4cc3ccc4O)[C@H](O)c3ccc(c(Cl)c3)Oc3cc2cc(c3O[C@@H]2O[C@H](CO)[C@@H](O)[C@H](O)[C@@H]2O[C@H]2C[C@](C)(N)[C@H](O)[C@H](C)O2)Oc2ccc(cc2Cl)[C@H]1O` the Potency [2] was “inactive” and the Potency [3] was “inactive”.
For `C#C[C@]1(O)CC[C@@H]2[C@@H]3CCC4=CC(=O)CC[C@@H]4[C@H]3CC[C@@]21CC`, the Potency [1] was “inactive” and the Potency [4] was “inactive”.
With `CC(=O)NC(CS)C(=O)O` (stereo unspecified) the Potency [1] was “inactive” and the Potency [2] was “inactive”.
With `C=C1CCC2[C@](C)(CO)C(O)CC[C@]2(C)C1CC=C1C(=O)OCC1O` (stereo partly specified) the Potency [1] was “inactive”, the Potency [2] was “inactive” and the Potency [4] was “inactive”.
In the case of `Cc1nc(NC(=O)N2CCC[C@@H]2C(N)=O)sc1-c1ccnc(C(C)(C)C(F)(F)F)c1`, the Potency [1] is reported as 1.66 µM (active).
For `CC(C)N1[N]C(=C2C=c3cc(O)ccc3=N2)c2c(N)ncnc21`, the Potency [1] was 0.264 µM (active), the Potency [2] was 3.72 µM (active) and the Potency [3] was 0.662 µM (active). For the same compound, the Potency [4] was 0.0833 µM (active).
In the case of `CCN1CCN(C(=O)N[C@H](C(=O)N[C@@H]2C(=O)N3C(C(=O)O)=C(CSc4nnnn4C)CS[C@@H]23)c2ccc(O)cc2)C(=O)C1=O`, the Potency [1] is reported as “inactive”, the Potency [2] is reported as “inactive” and the Potency [3] is reported as “inactive”. For the same compound, the Potency [4] was “inactive”.
In the case of `Nc1nc(=O)n([C@H]2CSC(CO)O2)cc1F` (stereo partly specified), the Potency [1] is reported as “inactive”, the Potency [2] is reported as “inactive” and the Potency [3] is reported as “inactive”. The Potency [4] was “inactive”.
For `CCCCCCCCCCCC(CC1OC(=O)C1CCCCCC)OC(=O)C(CC(C)C)NC=O` (stereo unspecified), the Potency [2] was “inactive”, the Potency [3] was “inactive” and the Potency [4] was “inactive”.
With `CCOc1cc2ncc(C#N)c(Nc3ccc(OCc4ccccn4)c(Cl)c3)c2cc1NC(=O)C=CCN(C)C` the Potency [1] was 0.59 µM (active), the Potency [2] was 0.372 µM (active) and the Potency [3] was 0.0935 µM (active).
For `COC(=O)[C@@H]1[C@H]2C[C@@H]3c4[nH]c5ccccc5c4CCN3C[C@@H]2CC[C@@H]1O`, the Potency [1] was “inactive”, the Potency [2] was “inactive” and the Potency [3] was “inactive”. For the same compound, the Potency [4] was “inactive”.
With `CC(=O)N[C@H]1[C@@H]([C@H](O)[C@H](O)CO)OC(C(=O)O)=C[C@@H]1N=C(N)N` the Potency [1] was “inactive” and the Potency [4] was “inactive”.
For `COC(=O)[C@@H]1CC2=CC(=O)CC[C@]2(C)[C@@]23O[C@@H]2C[C@@]2(C)[C@H](CC[C@@]24CCC(=O)O4)[C@@H]13`, the Potency [2] was “inactive” and the Potency [3] was “inactive”.
With `OCc1ccccc1O[C@@H]1O[C@H](CO)[C@H](O)[C@H](O)[C@H]1O` the Potency [1] was 13.2 µM (active) and the Potency [2] was 10.5 µM (active).
In the case of `Cn1cc(C=CC(=O)c2cccc(F)c2)cc1C=CC(=O)NO`, the Potency [1] is reported as 18.7 µM (active), the Potency [3] is reported as 18.7 µM (active) and the Potency [4] is reported as 16.6 µM (active).
